Reference: paper PMC9911399, “Two distinct binding modes provide the RNA-binding protein RbFox with extraordinary sequence specificity”
Numbering of substitutions follows the chain as printed; changes in the protein carry UniProt numbers. Whole data set: some 16,000 sequences, median “ka relative to ugcaugu” near 0.0091, cut for the highest 2% near 0.032. The sample holds the highest values, similar sequences and a random draw of the others, so the mix is not that of the screen.

T1: RBFOX1 RRM (Homo sapiens, UniProt Q9NWB1 109-208)
T1 sequence: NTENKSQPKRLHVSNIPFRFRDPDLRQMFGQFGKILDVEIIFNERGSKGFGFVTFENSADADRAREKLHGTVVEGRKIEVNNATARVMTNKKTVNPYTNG

B1: UGCUCCU (DNA:RNA)
RNA: GGGAGACCGGAAUUCAGAUUGUCCUGCUCCUUUAAAUCCCGUCGUAGCCACCA
DNA 1: CAATCTGAATTCCGGTCTCCC
DNA 2: TGGTGGCTACGACGGGATT
B2: GAUCGAC (DNA:RNA)
RNA: GGGAGACCGGAAUUCAGAUUGUCCGAUCGACUUAAAUCCCGUCGUAGCCACCA
DNA 1: CAATCTGAATTCCGGTCTCCC
DNA 2: TGGTGGCTACGACGGGATT
B3: GAGAGCC (DNA:RNA)
RNA: B2 RNA with U27G, C28A, A30C
DNA 1: CAATCTGAATTCCGGTCTCCC
DNA 2: TGGTGGCTACGACGGGATT
B4: GCAUGUU (DNA:RNA)
RNA: B2 RNA with A26C, U27A, C28U, A30U, C31U
DNA 1: CAATCTGAATTCCGGTCTCCC
DNA 2: TGGTGGCTACGACGGGATT
B5: GCAUAGU (DNA:RNA)
RNA: B1 RNA with U25G, G26C, C27A, C29A, C30G
DNA 1: CAATCTGAATTCCGGTCTCCC
DNA 2: TGGTGGCTACGACGGGATT
B6: CCCCGCA (DNA:RNA)
RNA: B2 RNA with G25C, A26C, U27C, A30C, C31A
DNA 1: CAATCTGAATTCCGGTCTCCC
DNA 2: TGGTGGCTACGACGGGATT
B7: CCGCAUG (DNA:RNA)
RNA: B2 RNA with G25C, A26C, U27G, G29A, A30U, C31G
DNA 1: CAATCTGAATTCCGGTCTCCC
DNA 2: TGGTGGCTACGACGGGATT
B8: GCAUUGU (DNA:RNA)
RNA: B1 RNA with U25G, G26C, C27A, C29U, C30G
DNA 1: CAATCTGAATTCCGGTCTCCC
DNA 2: TGGTGGCTACGACGGGATT
B9: GCAAUGU (DNA:RNA)
RNA: B2 RNA with A26C, U27A, C28A, G29U, A30G, C31U
DNA 1: CAATCTGAATTCCGGTCTCCC
DNA 2: TGGTGGCTACGACGGGATT
B10: CGCAUUG (DNA:RNA)
RNA: B1 RNA with U25C, U28A, C29U, C30U, U31G
DNA 1: CAATCTGAATTCCGGTCTCCC
DNA 2: TGGTGGCTACGACGGGATT
B11: ACGCAUC (DNA:RNA)
RNA: B2 RNA with G25A, A26C, U27G, G29A, A30U
DNA 1: CAATCTGAATTCCGGTCTCCC
DNA 2: TGGTGGCTACGACGGGATT
B12: CGCAUGU (DNA:RNA)
RNA: B1 RNA with U25C, U28A, C29U, C30G
DNA 1: CAATCTGAATTCCGGTCTCCC
DNA 2: TGGTGGCTACGACGGGATT
B13: GCCAUGU (DNA:RNA)
RNA: B1 RNA with U25G, G26C, U28A, C29U, C30G
DNA 1: CAATCTGAATTCCGGTCTCCC
DNA 2: TGGTGGCTACGACGGGATT
B14: ACGCAUG (DNA:RNA)
RNA: B2 RNA with G25A, A26C, U27G, G29A, A30U, C31G
DNA 1: CAATCTGAATTCCGGTCTCCC
DNA 2: TGGTGGCTACGACGGGATT
B15: ACGCAUA (DNA:RNA)
RNA: B2 RNA with G25A, A26C, U27G, G29A, A30U, C31A
DNA 1: CAATCTGAATTCCGGTCTCCC
DNA 2: TGGTGGCTACGACGGGATT
B16: UCCGUCU (DNA:RNA)
RNA: B1 RNA with G26C, U28G, C29U
DNA 1: CAATCTGAATTCCGGTCTCCC
DNA 2: TGGTGGCTACGACGGGATT
B17: GGCAGGC (DNA:RNA)
RNA: B2 RNA with A26G, U27C, C28A, A30G
DNA 1: CAATCTGAATTCCGGTCTCCC
DNA 2: TGGTGGCTACGACGGGATT
B18: AAGCGUG (DNA:RNA)
RNA: B2 RNA with G25A, U27G, A30U, C31G
DNA 1: CAATCTGAATTCCGGTCTCCC
DNA 2: TGGTGGCTACGACGGGATT
B19: UUGAUCA (DNA:RNA)
RNA: B1 RNA with G26U, C27G, U28A, C29U, U31A
DNA 1: CAATCTGAATTCCGGTCTCCC
DNA 2: TGGTGGCTACGACGGGATT
B20: GGGCUGG (DNA:RNA)
RNA: B2 RNA with A26G, U27G, G29U, A30G, C31G
DNA 1: CAATCTGAATTCCGGTCTCCC
DNA 2: TGGTGGCTACGACGGGATT
B21: AACCGCC (DNA:RNA)
RNA: B2 RNA with G25A, U27C, A30C
DNA 1: CAATCTGAATTCCGGTCTCCC
DNA 2: TGGTGGCTACGACGGGATT
B22: UCGCAUA (DNA:RNA)
RNA: B2 RNA with G25U, A26C, U27G, G29A, A30U, C31A
DNA 1: CAATCTGAATTCCGGTCTCCC
DNA 2: TGGTGGCTACGACGGGATT
B23: UCGCAUG (DNA:RNA)
RNA: B2 RNA with G25U, A26C, U27G, G29A, A30U, C31G
DNA 1: CAATCTGAATTCCGGTCTCCC
DNA 2: TGGTGGCTACGACGGGATT
B24: UCGCAUC (DNA:RNA)
RNA: B2 RNA with G25U, A26C, U27G, G29A, A30U
DNA 1: CAATCTGAATTCCGGTCTCCC
DNA 2: TGGTGGCTACGACGGGATT
B25: GUAAGUA (DNA:RNA)
RNA: B2 RNA with A26U, U27A, C28A, A30U, C31A
DNA 1: CAATCTGAATTCCGGTCTCCC
DNA 2: TGGTGGCTACGACGGGATT
B26: UCACAAA (DNA:RNA)
RNA: B2 RNA with G25U, A26C, U27A, G29A, C31A
DNA 1: CAATCTGAATTCCGGTCTCCC
DNA 2: TGGTGGCTACGACGGGATT
B27: GAGCAAA (DNA:RNA)
RNA: B2 RNA with U27G, G29A, C31A
DNA 1: CAATCTGAATTCCGGTCTCCC
DNA 2: TGGTGGCTACGACGGGATT
B28: CUUUGUC (DNA:RNA)
RNA: B2 RNA with G25C, A26U, C28U, A30U
DNA 1: CAATCTGAATTCCGGTCTCCC
DNA 2: TGGTGGCTACGACGGGATT
B29: AUCCCAA (DNA:RNA)
RNA: B2 RNA with G25A, A26U, U27C, G29C, C31A
DNA 1: CAATCTGAATTCCGGTCTCCC
DNA 2: TGGTGGCTACGACGGGATT
B30: CGGAUCA (DNA:RNA)
RNA: B1 RNA with U25C, C27G, U28A, C29U, U31A
DNA 1: CAATCTGAATTCCGGTCTCCC
DNA 2: TGGTGGCTACGACGGGATT
B31: GGGAUCC (DNA:RNA)
RNA: B2 RNA with A26G, U27G, C28A, G29U, A30C
DNA 1: CAATCTGAATTCCGGTCTCCC
DNA 2: TGGTGGCTACGACGGGATT
B32: CGGAUCG (DNA:RNA)
RNA: B1 RNA with U25C, C27G, U28A, C29U, U31G
DNA 1: CAATCTGAATTCCGGTCTCCC
DNA 2: TGGTGGCTACGACGGGATT
B33: GGAUCCG (DNA:RNA)
RNA: B1 RNA with U25G, C27A, U31G
DNA 1: CAATCTGAATTCCGGTCTCCC
DNA 2: TGGTGGCTACGACGGGATT
B34: GGAUUCA (DNA:RNA)
RNA: B1 RNA with U25G, C27A, C29U, U31A
DNA 1: CAATCTGAATTCCGGTCTCCC
DNA 2: TGGTGGCTACGACGGGATT
B35: GGAUCGU (DNA:RNA)
RNA: B1 RNA with U25G, C27A, C30G
DNA 1: CAATCTGAATTCCGGTCTCCC
DNA 2: TGGTGGCTACGACGGGATT
B36: GGAAUCG (DNA:RNA)
RNA: B1 RNA with U25G, C27A, U28A, C29U, U31G
DNA 1: CAATCTGAATTCCGGTCTCCC
DNA 2: TGGTGGCTACGACGGGATT
B37: GGGAUCG (DNA:RNA)
RNA: B1 RNA with U25G, C27G, U28A, C29U, U31G
DNA 1: CAATCTGAATTCCGGTCTCCC
DNA 2: TGGTGGCTACGACGGGATT
B38: GGGAUCA (DNA:RNA)
RNA: B1 RNA with U25G, C27G, U28A, C29U, U31A
DNA 1: CAATCTGAATTCCGGTCTCCC
DNA 2: TGGTGGCTACGACGGGATT

The binders below were run against T1, RBFOX1 RRM (assay: EMSA; HiTS-Eq, 1 nM pool, 10 min; buffer printed only for the single-RNA assays: 10 mM Tris pH 7.5, 150 mM NaCl, 3.4 mM EDTA, 0.001% NP-40, 30 C). Conditions: tags: His6 N-terminal (pET28a); label: 5' 32P.
Summary of the method: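 Relative association constants, normalised to the cognate motif, were derived by comparing read counts of each RNA species with those of the control reaction. The RNA sequenced was the free fraction, separated by 8% native PAGE after a 10 min equilibration in 50 µL of 1 nM 5′-radiolabelled RNA (7 randomized nucleotides) with increasing concentrations of purified wild-type or mutant RbFox RRM.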

Binder	binding signal
B1	0.0145 KA relative to UGCAUGU
B2	0.0165 KA relative to UGCAUGU
B3	0.0145 KA relative to UGCAUGU
B4	0.635 KA relative to UGCAUGU
B5	0.0104 KA relative to UGCAUGU
B6	0.0132 KA relative to UGCAUGU
B7	0.806 KA relative to UGCAUGU
B8	0.0129 KA relative to UGCAUGU
B9	0.01 KA relative to UGCAUGU
B10	0.0131 KA relative to UGCAUGU
B11	0.00881 KA relative to UGCAUGU
B12	0.735 KA relative to UGCAUGU
B13	0.0117 KA relative to UGCAUGU
B14	0.697 KA relative to UGCAUGU
B15	0.00394 KA relative to UGCAUGU
B16	0.0154 KA relative to UGCAUGU
B17	0.0103 KA relative to UGCAUGU
B18	0.0169 KA relative to UGCAUGU
B19	0.0152 KA relative to UGCAUGU

Binder	binding signal
B20	0.0301 KA relative to UGCAUGU
B21	0.00718 KA relative to UGCAUGU
B22	0.00838 KA relative to UGCAUGU
B23	0.809 KA relative to UGCAUGU
B24	0.0121 KA relative to UGCAUGU
B25	0.00628 KA relative to UGCAUGU
B26	0.00202 KA relative to UGCAUGU
B27	0.00616 KA relative to UGCAUGU
B28	0.0202 KA relative to UGCAUGU
B29	0.00187 KA relative to UGCAUGU
B30	0.0199 KA relative to UGCAUGU
B31	0.0157 KA relative to UGCAUGU
B32	0.0358 KA relative to UGCAUGU
B33	0.00934 KA relative to UGCAUGU
B34	0.0122 KA relative to UGCAUGU
B35	0.0112 KA relative to UGCAUGU
B36	0.0216 KA relative to UGCAUGU
B37	0.0449 KA relative to UGCAUGU
B38	0.0351 KA relative to UGCAUGU
